T cruzi growth-1: inhibitors of T. cruzi proliferation. T. cruzi beta-gal in NIH3T3, GalScreen luminescence, 90 h. inhibition, % at 8.34 µM. 77,000 compounds, 5.9% hits. AID 624255;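 active = mean inhibition above about 93%, with at least 55% of replicates each passing it, limit read from the data, passing the limit was not always enough; inconclusive = only one of those two conditions holds; inactive = neither condition holds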
C diff HTS: blocks growth of Clostridium difficile; Clostridium difficile clinical isolate growth, OD600, 24 h; stronger effect = lower value; growth activity, negative = inhibition, % at 16 µg/mL (by protocol); 86,000 compounds, 0.25% hits; AID 1259249;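 active = mean growth activity at or below -80% and every replicate also at or below -80%; inconclusive = mean at or below -80% but some replicate above -80%; inactive = mean growth activity above -80%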;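 note: 0% = DMSO wells and -100% = levofloxacin 16 µg/mL wells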
T cruzi growth-2: Trypanosoma cruzi proliferation inhibition; T. cruzi beta-gal in NIH3T3, GalScreen luminescence, 90 h; shares compounds with T cruzi growth-1; 5,600 compounds, 72% hits; inhibition, % at 8.35 µM; AID 651739;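 active = mean replicate inhibition above about 95% and at least 55% of replicates individually reaching it, limit read from the data; inconclusive = only one of the two criteria is met; inactive = neither criterion is met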
T cruzi growth-3: inhibitors of T. cruzi proliferation | shares compounds with T cruzi growth-1 | T. cruzi beta-gal in NIH3T3, GalScreen luminescence, 90 h | inhibition, % at 2.09 µM | 5,600 compounds, 21% hits;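 active = mean inhibition above about 95%, with at least 55% of replicates also reaching it, limit read from the data; inconclusive = meets just one of the two conditions; inactive = meets neither condition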;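 note: plate controls were neutral control median for no effect and positive control median for full effect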
NIH3T3 tox: cytotoxicity in mouse NIH/3T3 fibroblasts; shares compounds with T cruzi growth-1; NIH/3T3 viability, CellTiter-Glo ATP luminescence, 90 h; cytotoxicity (signal decrease), % at 8.35 µM; 5,600 compounds, 14% hits;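 active = mean signal decrease across replicates above about 35% based on untreated-well scatter, with enough replicates individually passing, limit read from the data; inconclusive = no rule stated though some were filed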;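 note: 0% = median of neutral control wells and 100% = median of positive control wells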
NIH3T3 tox 2: cytotoxicity in mouse NIH/3T3 fibroblasts. shares compounds with T cruzi growth-1. NIH/3T3 viability, CellTiter-Glo ATP luminescence, 90 h. inhibition, % at 24.9 µM. 5,600 compounds, 56% hits;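 active = mean loss of cell viability signal at or above a set limit, and enough replicates individually reaching it; inconclusive = meets only the mean limit or only the replicate share; inactive = meets neither condition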;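 note: 0% = median of neutral control wells and 100% = median of positive control wells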
Active calls of the source: *; ? = inconclusive; nt = no result given. The sample as a whole holds a higher share of hits than the screen did.

SMILES | T cruzi growth-1 | C diff HTS | T cruzi growth-2 | T cruzi growth-3 | NIH3T3 tox | NIH3T3 tox 2
CCC(=O)Nc1ccc2c(c1)C(=O)N(C)C[C@@H](OC)[C@@H](C)CN(C(=O)CN1CCOCC1)[C@H](C)CO2 | -6.4 | nt | nt | nt | nt | nt
O=C(NCCN1CCCCC1)[C@H]1N[C@H]2c3ccc(-c4cccnc4)c(=O)n3C[C@H]2[C@@H]1CO | 18.5 | nt | nt | nt | nt | nt
CCC(=O)N1CCCCN2[C@H](CO)[C@H](c3ccc(-c4cccnc4)cc3)[C@H]2C1 | 114.0* | 1.7 | 37.3 | 24.4 | -3.3 | 9.3
CC(C)CC#Cc1ccc([C@@H]2[C@@H](CO)N3CCCCN(S(=O)(=O)c4ccc(F)cc4)C[C@@H]23)cc1 | 104.9* | 1.3 | 108.2* | 72.0 | -3.1 | 89.1*
C[C@@H]1CN([C@@H](C)CO)C(=O)c2cccc(NC(=O)Nc3ccc4c(c3)OCO4)c2O[C@H]1CN(C)Cc1ccc(C(=O)Nc2ccccc2N)cc1 | 114.6* | nt | 109.7* | ? | 16.5 | 29.9*
O=C(Nc1ccc(Cl)c(Cl)c1)N[C@@H]1CC[C@@H](CCNC(=O)c2ccc(F)cc2)O[C@H]1CO | -76.3 | nt | nt | nt | nt | nt
C[C@@H]1CN([C@H](C)CO)C(=O)c2cc(NC(=O)Nc3ccc(F)cc3)ccc2O[C@@H](C)CCCCO[C@H]1CN(C)S(=O)(=O)c1ccccc1 | ? | 3.8 | nt | nt | nt | nt
CCCNC(=O)Nc1ccc2c(c1)C(=O)N(C)[C@H]1CC[C@@H](CC(=O)NC)O[C@H]1CO2 | -19.1 | -8.4 | nt | nt | nt | nt
C[C@@H]1CCCCO[C@H](CN(C)S(=O)(=O)c2ccc(Cl)cc2)[C@H](C)CN([C@H](C)CO)C(=O)c2cc(NS(=O)(=O)c3ccc(F)cc3)ccc2O1 | 87.8 | -3.5 | nt | nt | nt | nt
Cc1ccccc1S(=O)(=O)N1[C@@H](C#N)[C@H](c2ccc(-c3ccccc3)cc2)[C@@H]1CO | 102.2* | 3.0 | 82.3 | 16.6 | 7.0 | 17.7
CCNC(=O)C[C@@H]1CC[C@H]2[C@@H](COc3ccc(NC(=O)Nc4ccccc4OC)cc3C(=O)N2C)O1 | 10.3 | -4.9 | nt | nt | nt | nt
CC(C)(O)C#Cc1ccc([C@@H]2[C@@H](CO)N3CCCCN(S(C)(=O)=O)C[C@@H]23)cc1 | 18.7 | -1.4 | nt | nt | nt | nt
O=C(C[C@@H]1CC[C@H](NC(=O)Nc2ccc(C(F)(F)F)cc2)[C@H](CO)O1)NCc1ccccn1 | 8.6 | -1.3 | nt | nt | nt | nt
C[C@@H]1CN([C@@H](C)CO)C(=O)c2cc(NS(=O)(=O)c3cccs3)ccc2O[C@@H]1CN(C)Cc1ccc(Oc2ccccc2)cc1 | 56.4 | nt | nt | nt | nt | nt
C[C@@H]1CCCCO[C@@H](CN(C)C)[C@H](C)CN([C@@H](C)CO)C(=O)c2cc(NC(=O)Nc3ccc(F)cc3)ccc2O1 | 0.1 | 5.3 | nt | nt | nt | nt
CC(C)CC#Cc1ccc2c(c1)O[C@H](CN(C)C(=O)c1ccccc1)[C@H](C)CN([C@H](C)CO)S2(=O)=O | nt | 16.9 | nt | nt | nt | nt
O=C(c1ccc(F)cc1)N1CCCCN2[C@H](CO)[C@H](c3ccc(-c4ccc(F)cc4)cc3)[C@@H]2C1 | 104.7* | 43.4 | 108.1* | 51.5 | 16.8 | 72.7*
C[C@H](O)C#Cc1ccc2c(c1)O[C@@H](CN(C)Cc1ccccn1)[C@@H](C)CN([C@H](C)CO)S2(=O)=O | 0.3 | 1.7 | nt | nt | nt | nt
CNC[C@@H]1Oc2ccc(NC(=O)Nc3cccc4ccccc34)cc2CC(=O)N([C@@H](C)CO)C[C@H]1C | 25.0 | -1.3 | nt | nt | nt | nt
CN(C)CC(=O)N1CCCCN2[C@H](CO)[C@@H](c3ccc(-c4cncnc4)cc3)[C@H]2C1 | -17.8 | -1.4 | nt | nt | nt | nt
COc1cccc(-c2ccc3c(c2)O[C@H](CN(C)C(=O)C2CC2)[C@H](C)CN([C@@H](C)CO)S3(=O)=O)c1 | 101.5* | nt | 82.4 | 42.7 | 18.0 | 68.5*
COc1cccc(C(=O)Nc2ccc3c(c2)C(=O)N(C)[C@@H]2CC[C@@H](CC(=O)NCc4ccccc4F)O[C@H]2CO3)c1 | 23.9 | 3.2 | nt | nt | nt | nt
O=C(Nc1cccc(Cl)c1)N[C@@H]1CC[C@H](CCNC(=O)C2CC2)O[C@@H]1CO | nt | -3.4 | nt | nt | nt | nt
C[C@@H]1CN([C@@H](C)CO)S(=O)(=O)c2ccc(C#Cc3ccccc3F)cc2O[C@@H]1CN(C)C(=O)Cc1ccccc1 | 120.1* | 2.4 | 101.8* | 98.6* | 31.7 | 78.4*
Cc1cccc(-c2ccc([C@H]3[C@H]4CN(CCC(F)(F)F)CCCCN4[C@H]3CO)cc2)c1 | ? | 23.4 | 102.6* | 116.0* | 24.7 | 105.1*
SMILES | T cruzi growth-1 | C diff HTS | T cruzi growth-2 | T cruzi growth-3 | NIH3T3 tox | NIH3T3 tox 2
CCCC#Cc1ccc([C@@H]2[C@H]3CN(Cc4cccnc4)CCCCN3[C@H]2CO)cc1 | 91.6 | -3.0 | nt | nt | nt | nt
CN(C)C(=O)c1cccc(-c2ccc3c(c2)[C@@H]2[C@@H](CCN2S(=O)(=O)c2ccccc2)[C@@H](CO)N3)c1 | 108.1* | 6.3 | 103.5* | ? | 4.6 | 21.1
C[C@@H]1CN([C@@H](C)CO)C(=O)c2cccc(NC(=O)Nc3ccc(C(F)(F)F)cc3)c2O[C@H]1CN(C)S(=O)(=O)c1cccs1 | 99.3* | 13.0 | 101.3* | 70.8 | 32.9 | 38.7*
COc1ccccc1-c1ccc2c(c1)O[C@H](CN(C)S(=O)(=O)c1ccccc1)[C@H](C)CN([C@@H](C)CO)S2(=O)=O | ? | 9.4 | 102.5* | 63.1 | 16.9 | 44.3*
C[C@@H]1CN([C@H](C)CO)S(=O)(=O)c2ccc(C#CC3CC3)cc2O[C@@H]1CN(C)C(=O)c1ccncc1 | 87.1 | -7.8 | nt | nt | nt | nt
CCCNC(=O)N(C)C[C@H]1Oc2cc(-c3ccncc3)ccc2S(=O)(=O)N([C@@H](C)CO)C[C@@H]1C | 96.7* | -0.5 | ? | 12.5 | -17.0 | ?
CC(C)NC(=O)N(C)C[C@H]1Oc2ncc(-c3ccccc3F)cc2C(=O)N([C@H](C)CO)C[C@@H]1C | -19.4 | -3.9 | nt | nt | nt | nt
CO[C@@H]1CN(C)C(=O)c2ccc(NC(=O)c3cc(C)on3)cc2OC[C@@H](C)N(S(=O)(=O)c2cccc(F)c2)C[C@H]1C | -28.0 | -2.3 | nt | nt | nt | nt
CCc1cnc(N2[C@@H](C#N)[C@H](c3ccc(C4=CCCCC4)cc3)[C@@H]2CO)s1 | 88.0 | -14.4 | nt | nt | nt | nt
COc1ccccc1-c1ccc2c(c1)O[C@@H](CN(C)C)[C@@H](C)CN([C@H](C)CO)S2(=O)=O | -3.5 | -3.5 | nt | nt | nt | nt
N#C[C@H]1[C@@H](c2ccc(C#CC3CCCC3)cc2)[C@H](CO)N1C(=O)Cc1ccccn1 | nt | -0.7 | nt | nt | nt | nt
CC(C)NC(=O)N(C)C[C@@H]1Oc2ncc(C#Cc3ccccc3F)cc2C(=O)N([C@@H](C)CO)C[C@@H]1C | 83.1 | -6.1 | nt | nt | nt | nt
C[C@@H]1CCCCO[C@@H](CN(C)S(=O)(=O)c2ccc(F)cc2)[C@@H](C)CN([C@H](C)CO)C(=O)c2cc(NC(=O)Nc3ccc(C(F)(F)F)cc3)ccc2O1 | 103.6* | nt | 110.9* | 106.1* | ? | 62.1*
C[C@@H]1CN([C@H](C)CO)C(=O)Cc2cc(NC(=O)c3ccncc3)ccc2O[C@@H]1CN(C)Cc1ccc(Oc2ccccc2)cc1 | 76.1 | -7.5 | nt | nt | nt | nt
CCCNC(=O)[C@H]1N[C@H]2c3ccc(C4=CCCCC4)c(=O)n3C[C@H]2[C@@H]1CO | 54.1 | -3.6 | nt | nt | nt | nt
